Most compounds without a hit are left out; they make up all but 11% or so of the library.
HCV inhibitor – inhibitors of hepatitis C virus infection | Huh7.5.1 HCVcc-Cre infection, luciferase reporter, 44 h | 3.4% of 340,000 active | Potency, µM (highest dose often 41.8 µM), without a hit: top-dose activity change, negative = inhibition, usual class: inhibitors
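A cell-based infection assay in which seeded cells (1,000 per well) receive test compound after 4 h, are inoculated with HCVcc-Cre at approximately 0.5 moi, and are incubated 44 h before luminescence detection.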
Pf growth 48h – P. falciparum growth inhibition at 48 hours (one generation); P. falciparum luciferase growth in erythrocytes, 48 h; Potency, µM (doses to about 28.7 µM), for inactives: at the top dose activity change, negative = inhibition, most hits filed as inhibitors; 5.9% of 310,000 active
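Firefly luciferase activity from engineered P. falciparum reports growth; inhibitors lower the luminescent signal. Cultures contained 2% hematocrit erythrocytes at 0.1% final parasitemia.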
AmpC inh no detg – blocks E. coli AmpC beta-lactamase in detergent-free assay | AmpC nitrocefin hydrolysis, absorbance 480 nm, 0.0001% Triton | 0.52% of 330,000 active | Potency, µM (titrated, usually from 57.1 µM), for the others: at the highest dose activity change, negative = inhibition, most hits filed as inhibitors | AID 485341 | P00811;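 further: plate controls were no compound for no effect and no enzyme for full effect; nearly all actives have a fitted effect of over 20% in size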
Target sequence (P00811 whole entry, looked up): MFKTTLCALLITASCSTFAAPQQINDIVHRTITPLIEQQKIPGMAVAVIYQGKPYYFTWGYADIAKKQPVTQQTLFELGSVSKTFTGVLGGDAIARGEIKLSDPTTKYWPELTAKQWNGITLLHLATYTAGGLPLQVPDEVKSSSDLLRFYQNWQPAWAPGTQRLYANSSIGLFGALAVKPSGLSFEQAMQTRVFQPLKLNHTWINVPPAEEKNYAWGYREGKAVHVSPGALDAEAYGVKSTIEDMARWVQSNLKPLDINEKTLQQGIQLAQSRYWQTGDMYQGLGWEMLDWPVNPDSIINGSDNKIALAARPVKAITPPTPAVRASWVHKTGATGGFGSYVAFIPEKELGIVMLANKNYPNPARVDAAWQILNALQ
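20 mM phosphate pH 7.0 + 0.01% (detergent screen) or 0.0001% Triton X-100; 5.3 nM AmpC reagent; cpd preinc 15 min RT; nitrocefin (800 uM stock) to start; A480 q20 s × 4 min; Activity was normalised to no-enzyme and no-compound control wells.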
Pf growth 96h – P. falciparum growth inhibition at 96 hour, primary screen for plastid delayed-death inhibitors | P. falciparum luciferase reporter growth, 96 h | 6.9% of 320,000 active | Potency, µM (titrated, usually from 28.7 µM), inactives show at the top dose activity change, negative = inhibition, hits mostly inhibitors
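P. falciparum expressing integrated firefly luciferase grown in erythrocytes (2% hematocrit, 0.05% parasitemia final) with compounds for 96 hours at 37 C, 5% CO2. Growth inhibition read as loss of luminescence after adding luciferase detection reagent.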
AMA1 RON2 block – inhibitors of Plasmodium falciparum AMA1-RON2 interaction. Potency, µM (highest dose often 58.2 µM), for inactives: at the highest dose activity change, negative = inhibition, hits mostly inhibitors. 0.2% of 360,000 active. AID 720542. AlphaScreen AMA1-biotinylated RON2 peptide binding;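 further: 0% = vehicle wells and -100% = peptide control; nearly all actives have a fitted effect of over 45% in size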
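AMA1 (3D7) with his tag at 25 nM final met compounds first, then biotinylated RON2 peptide at 25 nM; detection used donor plus acceptor beads, 10 µg/mL apiece, read by AlphaScreen after 30 min at room temperature.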
AmpC inh detg – blocks E. coli AmpC beta-lactamase in detergent assay | P00811 | AmpC hydrolysis of nitrocefin, absorbance 480 nm, 0.01% Triton | Potency, µM (highest dose often 114 µM), for the others: at the top dose activity change, negative = inhibition, most hits filed as inhibitors | 0.041% of 370,000 active | AID 485294;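 further: 0% = no-compound wells and -100% = no-enzyme wells; nearly all actives have a fitted effect of over 25% in size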
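AmpC (5.3 nM in the dispensed reagent) in 20 mM phosphate pH 7.0 with 0.01% (detergent screen) or 0.0001% Triton X-100 was preincubated with compounds for 15 min at room temperature. Nitrocefin was then added from an 800 uM solution, and hydrolysis was followed at 480 nm.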
* = called active by the depositor; [ ] = another dose, or the depositor's remark. The call rests on the fitted dose curve; in most records, active means well fitted curve in the direction sought with a large enough effect; inconclusive means small, poorly fitted or top-dose-only effect, or another doubt; inactive means no such curve, though single readings can be large; an effect the other way counts as inactive or inconclusive. Unless noted, on the % scale 0 is the no-effect control and ±100 the full control effect; potency means the concentration at half of the fitted maximal effect.

How did CCc1cccc(C)c1NC(=O)Cn1cnc2c1c(=O)n(C)c(=O)n2C do in these assays?
AmpC inh detg: 4%

How did Cc1cccnc1NC(=S)Nc1ncccc1C do in these assays?
HCV inhibitor: -1%; Pf growth 48h: 163%; AmpC inh no detg: -8%; Pf growth 96h: 368%; AMA1 RON2 block: 18%; AmpC inh detg: inconclusive

Results for CCOc1ccc(C(=O)CN2C(=O)NC3(CCCc4ccccc43)C2=O)cc1 (centres undefined) ?
AMA1 RON2 block: 1%

How did Cc1sc2nc(-c3ccccc3)[nH]c(=O)c2c1-c1ccccc1 do in these assays?
HCV inhibitor: 2%; Pf growth 48h: 17%; AmpC inh no detg: -18%; Pf growth 96h: 16%; AmpC inh detg: 1%

Results for COc1cccc(CNc2nc3c(-c4cccc(C)c4)nnn3c3ccccc23)c1 ?
AmpC inh detg: 11%

How did C=C(C(=O)c1ccccc1)C(c1ccccc1)C(C)C(=O)c1ccccc1 (centres undefined) do in these assays?
HCV inhibitor: 4%; Pf growth 48h: inconclusive; AmpC inh no detg: -12%; Pf growth 96h: 12µM*; AMA1 RON2 block: 3%; AmpC inh detg: -11%

What do the screens show for `O=C1C(=C(O)c2ccccc2)C(=O)c2ccccc21`?
HCV inhibitor: -2%; Pf growth 48h: inconclusive; AmpC inh no detg: -29%; Pf growth 96h: -7%; AMA1 RON2 block: -5%; AmpC inh detg: -12%

What do the screens show for `CN(CCCNC(=O)c1ccc(/C=N/O)nc1)CCCN(C)Cc1ccccc1`?
HCV inhibitor: 5%; Pf growth 48h: inconclusive; AmpC inh no detg: -9%; Pf growth 96h: inconclusive; AMA1 RON2 block: 46%; AmpC inh detg: inconclusive

How did Cc1ccc(C)c(N(CC(=O)Nc2ccccc2C(=O)NCc2ccco2)S(=O)(=O)c2ccccc2)c1 do in these assays?
HCV inhibitor: inconclusive; Pf growth 48h: 12µM*; AmpC inh no detg: -23%; Pf growth 96h: 155%; AMA1 RON2 block: -1%[11.6 µM]; AmpC inh detg: -6%

Results for Clc1ccc(/C=C\c2nccc3c2[nH]c2ccccc23)cc1 ?
HCV inhibitor: inconclusive; Pf growth 48h: 4.7µM*; AmpC inh no detg: -57%; Pf growth 96h: 20%; AMA1 RON2 block: -4%; AmpC inh detg: 3%

What do the screens show for `CCc1ccccc1NC(=O)CCS(=O)(=O)c1cccc2nonc12`?
AmpC inh detg: 2%

How did CCC(=O)N1CCCN(S(=O)(=O)c2ccc(C)cc2)C1c1ccc(OC)cc1 (centres undefined) do in these assays?
HCV inhibitor: 6%; Pf growth 48h: 13µM*; AmpC inh no detg: 62%; Pf growth 96h: 30%; AMA1 RON2 block: 6%; AmpC inh detg: 0%

How did Cc1cc(C)nc(-n2nc(C)cc2Nc2ccccc2)n1 do in these assays?
HCV inhibitor: 10µM*; Pf growth 48h: 8.3µM*; AmpC inh no detg: 145%; AMA1 RON2 block: -3%; AmpC inh detg: inconclusive

Results for CCOC(=O)c1c(-c2ccccc2)oc2ccc(OCC)cc12 ?
HCV inhibitor: inconclusive; Pf growth 48h: 0%; AmpC inh no detg: -9%; Pf growth 96h: -26%; AMA1 RON2 block: 136%; AmpC inh detg: -5%

Results for COc1cc(NC(=O)C(C)Oc2ccccc2)c(OC)cc1NC(=O)c1ccccc1 (centres undefined) ?
HCV inhibitor: inconclusive; Pf growth 48h: 10µM*; AmpC inh no detg: 72%; Pf growth 96h: inconclusive; AMA1 RON2 block: inconclusive; AmpC inh detg: -9%

Results for COc1cc2nc(Nc3cccc(C)c3)nc(N)c2cc1OC ?
AmpC inh detg: 17%

What do the screens show for `COc1ccc(NCc2nnc(SCC(=O)NCc3ccccc3)n2-c2ccccc2OC)cc1`?
HCV inhibitor: inconclusive; Pf growth 48h: inconclusive; AmpC inh no detg: 28%; Pf growth 96h: -101%; AMA1 RON2 block: -7%; AmpC inh detg: 0%

What do the screens show for `Cc1ccn2c(NC3CCCCC3)c(-c3cccc(-c4cccc(Cl)c4)c3)nc2c1`?
HCV inhibitor: inconclusive; Pf growth 48h: 8.3µM*; AmpC inh no detg: -19%; Pf growth 96h: 10µM*; AMA1 RON2 block: 13%; AmpC inh detg: -3%

How did CC(C)OC(=O)/C(=C/c1ccc2c(c1)c1ccccc1n2C)NC(=O)c1ccccc1 do in these assays?
HCV inhibitor: inconclusive; Pf growth 48h: inconclusive; AmpC inh no detg: -21%; Pf growth 96h: inconclusive; AMA1 RON2 block: -18%; AmpC inh detg: -5%

How did CCOC(=O)C1=C(c2ccccc2)NC(SC)=C(C#N)C1c1cccnc1 (centres undefined) do in these assays?
HCV inhibitor: 18%; Pf growth 48h: inconclusive; AmpC inh no detg: -8%; Pf growth 96h: 12µM*; AMA1 RON2 block: -13%; AmpC inh detg: 2%

How did COc1cc(C(=O)N2CCCN(c3nc4cc(C)ccc4cc3C#N)CC2)cc(OC)c1OC do in these assays?
HCV inhibitor: inconclusive; Pf growth 48h: 8.3µM*; AmpC inh no detg: 138%; AMA1 RON2 block: 6%; AmpC inh detg: -6%

How did Cc1cc(Nc2cccc(C)c2C)n2cnnc2n1 do in these assays?
AmpC inh detg: 17%

Results for O=C(CCNS(=O)(=O)c1ccc2c(c1)CCN2C(=O)C1CC1)Nc1ccc(F)cc1F ?
AmpC inh detg: 0%

What do the screens show for `Cc1ccccc1SCC(=O)Nc1cc(S(=O)(=O)N2CCOCC2)ccc1N1CCOCC1`?
HCV inhibitor: -13%; Pf growth 48h: 8.3µM*; AmpC inh no detg: 99%; Pf growth 96h: inconclusive; AMA1 RON2 block: -7%; AmpC inh detg: -10%

What do the screens show for `Cc1cc(O)cc(O)c1C(=O)Cc1ccccc1`?
HCV inhibitor: 9%; Pf growth 48h: 15%; AmpC inh no detg: -26%; Pf growth 96h: 28%; AMA1 RON2 block: -8%; AmpC inh detg: -14%

How did Cc1cccc(N2CCN(C(=O)CCCn3ncn4c(cc5occc54)c3=O)CC2)c1C do in these assays?
AmpC inh detg: 12%

What do the screens show for `CCC1CN(C(=O)N2CCC(C(=O)NCCC3=CCCCC3)CC2)c2cc(C)ccc2O1` (centres undefined)?
AmpC inh detg: 23%

What do the screens show for `C[C@@H](C(=O)O)c1cccc(C(=O)c2ccccc2)c1`?
Pf growth 48h: 13%; Pf growth 96h: -23%

Results for Cc1ccc(NC(=O)Cn2cc(C(=O)c3ccco3)c3ccccc32)cc1 ?
AmpC inh detg: 13%

Results for CCN(CC)C(=O)c1ccc(NC(=O)c2cccc(S(=O)(=O)N3CCN(Cc4ccccc4)CC3)c2)cc1 ?
HCV inhibitor: 6.3µM*; Pf growth 48h: 10µM*; AmpC inh no detg: 161%; Pf growth 96h: 12µM*; AMA1 RON2 block: -16%; AmpC inh detg: inconclusive

How did O=C(O)CCN1C(=O)C2CCCCC2C1=O (centres undefined) do in these assays?
HCV inhibitor: 13%; AmpC inh no detg: -13%; Pf growth 96h: 0.74µM*; AMA1 RON2 block: 2%; AmpC inh detg: inconclusive
